The values below come from ChEMBL document CHEMBL1157539, “Thousands of chemical starting points for antimalarial lead identification” (Nature, 2010).

The assay deals with HepG2. In words: GSK_TCMDC: Percent inhibition of human HepG2 cell line. Test compounds present at 10uM. The assay is classed as functional.
What is called Inhibition is the drop in the measured response relative to a control, in per cent. For the molecule `CNC(=O)c1ccccc1Nc1nc(Nc2cccc(CS(C)(=O)=O)c2)ncc1C.O=CO`, the Inhibition is 74%.

`COc1ccc2ccccc2c1CCCCN1CCN(CC(c2ccc(F)cc2)N2CCN(C3CCCC3)CC2)CC1.O=C(O)C(F)(F)F` (stereo not given) yielded an Inhibition of 88%.

For `O=C(Nc1ccc(Oc2ccccc2)cc1)N(Cc1ccc(-c2ccc(CN3CCNCC3)cc2)cc1)C1CCN(Cc2ccccc2)CC1.O=C(O)C(F)(F)F`, the Inhibition came out at 31%.

On to `O=C(Nc1cccc(CN2CCCN(Cc3ccc(O)cc3)CC2)c1)c1ccc(Cl)c(Cl)c1.O=C(O)C(F)(F)F`, for which the Inhibition is recorded as 22%.

Turning to `CN1CCC(NCc2cccc(-c3ccc(S(=O)(=O)NCc4ccccc4)c(F)c3)c2)CC1.O=C(O)C(F)(F)F`, the Inhibition came to 94%.

For the molecule `O=C(NCCN1CCC(NC(=O)c2ccc(-c3ccccn3)s2)CC1)c1cccc(C(F)(F)F)c1.O=C(O)C(F)(F)F`, the Inhibition was 4%.

For `O=C(Nc1ccc(N2CCCN(Cc3cccc(F)c3)CC2)cc1)c1cccs1.O=C(O)C(F)(F)F`, the Inhibition is recorded as 2%.

`COc1cc2nc(N(C)Cc3cccc(I)c3)nc(N)c2cc1OC` came in with an Inhibition of 7%.

Regarding `COc1cc(NC(=O)c2cc3c(C)nn(-c4cccc(C(F)(F)F)c4)c3s2)cc(OC)c1OC`, the Inhibition is 0%.

Molecule `COc1ccc(C2=[N+]([O-])c3ccccc3C2=O)cc1` registered an Inhibition of 2%.

For the molecule `CCc1c(CCNCCCCCCNCCc2ccc(OC)cc2)ccc(OC)c1OC.Cl`, the Inhibition turned out to be 16%.

Consider `Cc1ccc(C(C)C)c(Oc2cnc(NC(CO)c3ccccc3)nc2N)c1` (stereo not given), for which the Inhibition is given as 27%.

In turn, `COc1ccc2ncc(F)c([C@H](O)CN3CCC(NCc4ccc5c(c4)OCCO5)CC3)c2c1.Cl` yielded an Inhibition of 1%.

`Cc1nc2c(s1)c(=O)cc(CCc1cccc(F)c1F)n2CC(=O)N(Cc1ccc(-c2ccc(C(F)(F)F)cc2)cc1)C1CCN(C(C)C)CC1.O=C(O)C(O)C(O)C(=O)O` yielded an Inhibition of 98%.

`COc1ccc2nccc(N3CCC(O)(CCNCc4ccc5c(n4)NC(=O)CS5)CC3)c2n1.Cl` had an Inhibition of 10%.

Molecule `CCN(CC)CCN(Cc1ccc(-c2ccc(C(F)(F)F)cc2)cc1)C(=O)Cn1c(CCc2cccc(F)c2F)nc(=O)c2ccc(C)cc21.O=C(O)C(O)C(O)C(=O)O` yielded an Inhibition of 39%.

Turning to `N#Cc1ccccc1S(=O)(=O)N1CCCC(CNC(=O)[C@H](CC2CCCCC2)NC(=O)c2cc3ccccc3s2)C1` (stereo not given in full), the Inhibition is reported as 9%.

In turn, `COCCN(CCOC)c1ncc(-c2ccsc2)c(-c2nc(C)c(C)s2)n1` had an Inhibition of 1%.

The molecule `O=C(Nc1ccc(Cl)cc1)Nc1cccc(-c2ccc(-c3nc4ccccc4[nH]3)cc2)c1` gave an Inhibition of 19%.

In the case of `O=C(Nc1ccc(Cl)c(Cl)c1)Nc1cc(C(F)(F)F)ccc1Cl`, the Inhibition is listed as 0%.

`COc1ccc2ncc(F)c(CCN3CCC(NCc4cc(OC)c5c(c4)OCCO5)CC3)c2n1.Cl`: the Inhibition is 0%.

In turn, `COc1cc(NC(=O)c2sc(-c3ccc(Cl)cc3)cc2NC(=O)CN2CC[C@@H](O)C2)ccc1OCCN1CCCC1` came in with an Inhibition of 56%.

Consider `Cc1cc(Cl)ccc1OC(C)C(=O)N1CCc2ccccc21` (stereo not given), for which the Inhibition turned out to be 8%.

As to `Cl.O=C(Nc1ccc(Cl)c(Cl)c1)N1CCc2ccc(OCCCN3CCCCC3)cc2CC1`, the Inhibition stood at 27%.

Molecule `CCc1cn2c3c(cc(C(=O)N[C@@H](Cc4cccc(F)c4)[C@H](O)CNC4CC4)cc13)N(C)S(=O)(=O)CC2.O=CO` came in with an Inhibition of 2%.

`COc1cc2ncnc(Nc3ccc4nc(Cc5ccccc5)[nH]c4c3)c2cc1OC.Cl` came in with an Inhibition of 0%.

Molecule `CC(C)c1nc(N2CCN(C(=S)NCc3ccccc3)CC2)c(C#N)c2c1COC(C)(C)C2` registered an Inhibition of 0%.

Take `CC(=O)N[C@H](C(=O)Nc1ccc(-c2ccc(-c3nc4cc(C(F)(F)F)ccc4[nH]3)cc2)cc1)C(C)C`: the Inhibition came to 24%.

In turn, `CCOc1ccc2c(=NN=Cc3cccc(OC)c3OC)cc(C)[nH]c2c1` gave an Inhibition of 4%.

`CCCC(C)NC(=O)[C@H]1CNCCN1C(=O)CCCc1ccccc1.O=C(O)C(F)(F)F` (stereo not given in full): the Inhibition is reported as 47%.

Turning to `Cc1cccc2nc(-c3cccc(-c4ccc(NC(=O)Nc5ccc(F)c(F)c5F)cc4)c3)[nH]c12`, the Inhibition was found to be 61%.

Molecule `CCc1c(C)nc(-n2nc(C)cc2NC(=O)CCc2ccccc2)[nH]c1=O` displayed an Inhibition of 48%.

Take `O=C(Cn1c(CCc2cccc(F)c2F)cc(=O)c2cccnc21)N(CCn1ccnc1)Cc1ccc(-c2ccc(C(F)(F)F)cc2)cc1`: the Inhibition was determined as 39%.

As for `CC(C)[C@H](NC(=O)c1ccc(O)c(-c2ccc(Cl)c(Cl)c2)c1)C(=O)NCCN1CCOCC1`, the Inhibition worked out at 0%.

Molecule `O=C(Nc1ccccc1F)N(CCCn1ccnc1)Cc1csc(-c2ccc(CNCc3ccccc3)cc2)n1.O=C(O)C(F)(F)F` had an Inhibition of 24%.
